According to PubChem BioAssay (NCI):
The panel holds about 79,000 compounds, 15% with a hit somewhere; the sample as a whole holds those more often. A number with no mark means an inactive call. Active and inactive are the calls of the source. Cut-off read from the data, not from the text of the source: active = growth inhibition above about 70%; inactive = the rest.

Assays:
[1] = NCI Yeast Anticancer Drug Screen. Data for the rad52 strain (AID 147);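 note: 0% = growth of vehicle-treated control cultures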; conditions: S. cerevisiae rad52 mutant growth inhibition, active compounds read high
In short: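 Compounds are applied to a genetically defined yeast strain lacking normal DNA damage repair, and inhibition of growth is expressed relative to cultures given vehicle only.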

[2] = NCI Yeast Anticancer Drug Screen. Data for the wt1 strain (AID 149);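 note: 0% = growth of vehicle-treated wt1 cultures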; conditions: S. cerevisiae wt1 strain (SPY 50644) growth inhibition, active compounds read high
In short: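 Growth inhibition read against vehicle controls after compound exposure of the wt1 yeast strain.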

[3] = NCI Yeast Anticancer Drug Screen. Data for the rad50EPP+ strain (AID 151);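 note: 0% = growth of vehicle-treated control cultures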; conditions: S. cerevisiae rad50 mutant strain, active compounds read high
In short: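 Compounds were applied to the rad50EPP+ yeast strain, which bears a defined DNA repair alteration, and growth inhibition was determined relative to vehicle-treated cultures.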

[4] = NCI Yeast Anticancer Drug Screen. Data for the rad50 strain (AID 155);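 note: 0% = growth of vehicle-only cultures of the same strain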; conditions: S. cerevisiae rad50 strain growth inhibition, active compounds read high
In short: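 Readout: growth inhibition relative to vehicle-treated cultures. Compound exposure was carried out in a genetically defined yeast strain deficient in DNA damage repair.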

[5] = NCI Yeast Anticancer Drug Screen. Data for the mec2-1 strain (AID 157); conditions: S. cerevisiae mec2-1 strain, active compounds read high
In short: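 Strain: mec2-1 (DNA repair/cell cycle alteration). Compound exposure, then growth measured; inhibition expressed relative to vehicle.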

[6] = NCI Yeast Anticancer Drug Screen. Data for the rad14 strain (AID 159);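 note: 0% = growth of vehicle-treated control cultures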; conditions: S. cerevisiae rad14 strain growth inhibition, active compounds read high
In short: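 Growth inhibition vs vehicle controls; genetically altered yeast strain (DNA damage repair defect) treated with test compounds.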

[7] = NCI Yeast Anticancer Drug Screen. Data for the sgs1 mgt1 strain (AID 161);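 note: 0% = growth of cultures given vehicle only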; conditions: S. cerevisiae sgs1 mgt1 strain, active compounds read high
In short: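 Read-out: growth inhibition vs vehicle controls. Cells: mutant yeast strain deficient in DNA damage repair.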

[8] = NCI Yeast Anticancer Drug Screen. Data for the CLN2oe strain (AID 163);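 note: 0% = growth of vehicle-only control cultures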; conditions: S. cerevisiae CLN2oe strain, active compounds read high
In short: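 Growth of a genetically modified yeast strain is measured after compound exposure and compared with cultures given vehicle alone.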

[9] = NCI Yeast Anticancer Drug Screen. Data for the cln2 rad14 strain (AID 165);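 note: 0% = growth equal to vehicle treated cultures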; conditions: S. cerevisiae cln2 rad14 strain, active compounds read high
In short: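 Compounds are applied to the cln2 rad14 yeast strain, and growth is then compared with that of vehicle-treated cultures to give inhibition.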

[10] = NCI Yeast Anticancer Drug Screen. Data for the bub3 strain (AID 167); conditions: S. cerevisiae bub3 mutant strain, active compounds read high
In short: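 Readout: yeast growth inhibition, expressed relative to vehicle-only wells. The test organism is a mutant strain from a panel with lesions in DNA repair or checkpoint genes.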

[11] = NCI Yeast Anticancer Drug Screen. Data for the wt2 strain (AID 169);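 note: 0% = growth of vehicle-treated yeast cultures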; conditions: S. cerevisiae wt2 strain growth inhibition, active compounds read high
In short: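 This strain belongs to a panel of yeast strains with defined genetic alterations in DNA damage repair or cell cycle control. Compounds are applied, and growth inhibition is measured against vehicle-treated cultures.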

[12] = NCI Yeast Anticancer Drug Screen. Data for the mlh1 strain (AID 171);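 note: 0% = growth of vehicle-treated control cultures of the same strain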; conditions: S. cerevisiae mlh1 strain growth inhibition, active compounds read high
In short: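 Growth of the mutant yeast strain after compound exposure, expressed as inhibition relative to vehicle-only controls.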

[13] = NCI Yeast Anticancer Drug Screen. Data for the sgs1 strain (AID 173);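 note: 0% = growth of vehicle-only control cultures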; conditions: S. cerevisiae sgs1 mutant, active compounds read high
In short: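 Growth of a yeast strain bearing a defined genetic alteration is measured after compound treatment. Inhibition is expressed relative to vehicle-only controls.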

[14] = NCI Yeast Anticancer Drug Screen. Data for the mlh1 rad18 strain (AID 175); conditions: S. cerevisiae mlh1 rad18 strain growth inhibition, active compounds read high
In short: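 Read-out is yeast growth inhibition, calculated against vehicle-only controls. The compound was applied to a strain engineered with DNA damage repair alterations.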

[15] = NCI Yeast Anticancer Drug Screen. Data for the rad18 strain (AID 177); conditions: S. cerevisiae rad18 mutant growth inhibition, active compounds read high
In short: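 Growth of the mutant yeast strain after compound exposure, normalised to vehicle-only cultures.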

[16] = at 5.0 µM (retest, dose inferred, filed as 0.5)
[17] = at 50.0 µM (retest, dose inferred, filed as 5.0)

O=C1CC(=O)N(C2CCCCC2)C(=O)N1c1ccccc1S(=O)(=O)Oc1ccccc1
growth inhibition ([1]; at 1.2 µM): 1%
growth inhibition ([1]; at 3.7 µM): 3%
growth inhibition ([1]; at 11.0 µM): 4%
growth inhibition ([1]; at 33.0 µM): 24%
growth inhibition ([1]; at 100.0 µM): 64%
growth inhibition ([2]; at 1.2 µM): 1%
growth inhibition ([2]; at 3.7 µM): -5%
growth inhibition ([2]; at 11.0 µM): -14%
growth inhibition ([2]; at 33.0 µM): 12%
growth inhibition ([2]; at 100.0 µM): 51%
growth inhibition ([3]; at 1.2 µM): -22%
growth inhibition ([3]; at 3.7 µM): -19%
growth inhibition ([3]; at 11.0 µM): -16%
growth inhibition ([3]; at 33.0 µM): 2%
growth inhibition ([3]; at 100.0 µM): -49%
growth inhibition ([4]; at 1.2 µM): -12%
growth inhibition ([4]; at 3.7 µM): -3%
growth inhibition [4, 16]: 66%
growth inhibition ([4]; at 11.0 µM): -12%
growth inhibition ([4]; at 33.0 µM): 5%
growth inhibition [4, 17]: 99% (active)
growth inhibition ([4]; at 50.0 µM): 38.6%
growth inhibition ([4]; at 100.0 µM): 33%
growth inhibition ([5]; at 1.2 µM): 11%
growth inhibition ([5]; at 3.7 µM): 0%
growth inhibition [5, 16]: 69%
growth inhibition ([5]; at 11.0 µM): -18%
growth inhibition ([5]; at 33.0 µM): 13%
growth inhibition [5, 17]: 99% (active)
growth inhibition ([5]; at 50.0 µM): 41%
growth inhibition ([5]; at 100.0 µM): 36%
growth inhibition ([6]; at 1.2 µM): -18%
growth inhibition ([6]; at 3.7 µM): -22%
growth inhibition ([6]; at 11.0 µM): -26%
growth inhibition ([6]; at 33.0 µM): -18%
growth inhibition ([6]; at 100.0 µM): 18%
growth inhibition [7, 16]: 3%
growth inhibition [7, 17]: 31%
growth inhibition ([7]; at 50.0 µM): 54.4%
growth inhibition ([8]; at 1.2 µM): 6%
growth inhibition ([8]; at 3.7 µM): -1%
growth inhibition ([8]; at 11.0 µM): 7%
growth inhibition ([8]; at 33.0 µM): 43%
growth inhibition ([8]; at 100.0 µM): 72% (active)
growth inhibition [9, 16]: 60%
growth inhibition [9, 17]: 80% (active)
growth inhibition ([9]; at 50.0 µM): 68%
growth inhibition ([10]; at 1.2 µM): -13%
growth inhibition ([10]; at 3.7 µM): 0%
growth inhibition [10, 16]: 25%
growth inhibition ([10]; at 11.0 µM): 2%
growth inhibition ([10]; at 33.0 µM): 7%
growth inhibition [10, 17]: 42%
growth inhibition ([10]; at 50.0 µM): 58.4%
growth inhibition ([10]; at 100.0 µM): 32%
growth inhibition ([11]; at 1.2 µM): 0%
growth inhibition ([11]; at 3.7 µM): -33%
growth inhibition ([11]; at 11.0 µM): -27%
growth inhibition ([11]; at 33.0 µM): -3%
growth inhibition ([11]; at 100.0 µM): 41%
growth inhibition ([12]; at 1.2 µM): -10%
growth inhibition ([12]; at 3.7 µM): -19%
growth inhibition ([12]; at 11.0 µM): -11%
growth inhibition ([12]; at 33.0 µM): 7%
growth inhibition ([12]; at 100.0 µM): 46%
growth inhibition ([13]; at 1.2 µM): -7%
growth inhibition ([13]; at 3.7 µM): -5%
growth inhibition ([13]; at 11.0 µM): -1%
growth inhibition ([13]; at 33.0 µM): 20%
growth inhibition ([13]; at 100.0 µM): 56%
growth inhibition [14, 16]: 61%
growth inhibition [14, 17]: 100% (active)
growth inhibition ([14]; at 50.0 µM): 41.4%
growth inhibition ([15]; at 1.2 µM): -15%
growth inhibition ([15]; at 3.7 µM): -13%
growth inhibition ([15]; at 11.0 µM): -19%
growth inhibition ([15]; at 33.0 µM): -18%
growth inhibition ([15]; at 100.0 µM): 12%
